The source made the active and inactive calls. Unless noted, no rule for the calls is given here.
How the values were obtained:
[1] = A549 cell viability effects, profiling panel, calcein-AM fluorescence, 48 h, basal (AID 1162); conditions: higher = more signal; also: test concentration not given here
[2] = adipocyte viability effects, profiling panel, cell-based, 3T3-L1 adipocytes, calcein-AM fluorescence, 48 h, basal (AID 1163); conditions: 3T3-L1 adipocytes viability, higher = more signal; also: test concentration not given here
[3] = HepG2 cell viability effects, profiling panel, calcein-AM fluorescence, 48 h, basal (AID 1164); conditions: higher = more signal; also: test concentration not given here
[4] = MM1S cell viability effects, profiling panel, calcein-AM fluorescence, 48 h, basal (AID 1165); conditions: higher = more signal;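 also: viability of MM1S multiple myeloma cells under basal unstimulated conditions; test concentration not given here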
[5] = basal RPMI8226 viability, no added stimulus, profiling panel, cell-based, calcein-AM fluorescence, 48 h, PK04 Diversity Set (AID 1166); conditions: RPMI8226 myeloma viability, higher = more signal;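 also: cells grown under basal conditions without added stimulus; test concentration not given here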
[6] = basal HepG2 mitochondrial membrane potential changes, profiling panel, cell-based, JC-1 fluorescence, 24 h, 100 nL compound (AID 1167); conditions: higher = more signal; also: test concentration not given here
[7] = basal 3T3-L1 adipocyte mitochondrial potential changes, profiling panel, cell-based, JC-1 fluorescence, 3T3-L1 adipocytes, 24 h, 100 nL compound (AID 1168); conditions: JC-1 mitochondrial fluorescence, higher = more signal, called active from +8 up or from −8 down; also: test concentration not given here
[8] = basal RPMI8226 mitochondrial membrane potential changes, profiling panel, cell-based, JC-1 fluorescence, 24 h, 100 nL compound (AID 1169); conditions: RPMI8226 myeloma, JC-1 mitochondrial potential fluorescence, higher = more signal; also: test concentration not given here
[9] = basal MM1S mitochondrial membrane potential changes, profiling panel, cell-based, JC-1 fluorescence, 24 h, 100 nL compound (AID 1170); conditions: higher = more signal; also: test concentration not given here
[10] = A549 lung cancer cell viability effects, profiling panel, resazurin fluorescence, 24 h, PK04 Diversity Set (AID 1171); conditions: higher = more signal, called active from +8 up or from −8 down; also: test concentration not given here
[11] = HepG2 liver cancer cell viability effects, profiling panel, resazurin fluorescence, 24 h, PK04 Diversity Set (AID 1172); conditions: higher = more signal; also: test concentration not given here
[12] = basal S. cerevisiae growth modulation, no modifier, primary screen, OD600, strain BY4716, 24 h, basal condition (AID 1173); conditions: OD600, 24 h, higher = more signal, called active from +8 up or from −8 down
[13] = MM1S myeloma cell viability, profiling panel, resazurin fluorescence, basal, 24 h, PK04 Diversity Set (AID 1174); conditions: higher = more signal, called active from +8 up or from −8 down;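 also: MM1S multiple myeloma cell line; test concentration not given here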
[14] = molecular target: Dihydroorotate dehydrogenase (quinone), mitochondrial (Plasmodium falciparum (isolate 3D7)) (UniProt Q08210); assay: PfDHODH enzyme inhibitors, primary screen, biochemical, C-terminal His tag, absorbance 600 nm (AID 1175); conditions: DCIP absorbance 600 nm, higher = more signal, called active from +8 up or from −8 down;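 also: recombinant parasite enzyme with a five histidine tag at its C terminus; test concentration not given here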
Sequence of Dihydroorotate dehydrogenase (quinone), mitochondrial (Plasmodium falciparum (isolate 3D7)) (Q08210 whole entry, looked up): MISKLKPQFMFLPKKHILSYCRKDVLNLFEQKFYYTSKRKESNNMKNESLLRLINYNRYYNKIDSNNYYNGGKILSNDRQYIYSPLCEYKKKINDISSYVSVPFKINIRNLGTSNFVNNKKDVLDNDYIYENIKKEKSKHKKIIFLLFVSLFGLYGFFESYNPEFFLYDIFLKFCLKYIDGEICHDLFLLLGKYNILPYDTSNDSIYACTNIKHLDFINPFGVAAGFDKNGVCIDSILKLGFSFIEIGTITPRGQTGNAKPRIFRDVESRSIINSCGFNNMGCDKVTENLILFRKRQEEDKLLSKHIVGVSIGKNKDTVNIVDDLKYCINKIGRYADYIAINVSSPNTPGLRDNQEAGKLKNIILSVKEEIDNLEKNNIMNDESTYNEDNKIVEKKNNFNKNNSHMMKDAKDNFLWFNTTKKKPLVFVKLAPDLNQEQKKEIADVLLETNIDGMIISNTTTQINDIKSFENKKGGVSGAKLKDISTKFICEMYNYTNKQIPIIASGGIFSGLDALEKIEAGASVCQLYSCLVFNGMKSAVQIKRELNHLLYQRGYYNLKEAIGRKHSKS

[15] = P. aeruginosa biofilm formation inhibitors, primary screen, strain PAO1, LB-PBS medium, absorbance 600 nm (AID 1176); also: test concentration not given here; conditions: P. aeruginosa PAO1 growth/biofilm, A600, 12 h; higher = more signal
[16] = S. cerevisiae RM11-1a growth modifiers, primary screen, strain RM11-1a, OD600, basal, 24 h (AID 1177); conditions: OD600, 24 h, higher = more signal, called active from +8 up or from −8 down;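 also: cultures grown under basal conditions with no added stressor; test concentration not given here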
[17] = E. coli acrAB mutant growth effects, primary screen, E. coli filamentation inducers, strain DRC39, OD650, 24 h (AID 1178); conditions: higher = more signal, called active from +8 up or from −8 down;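 also: growth measured as culture turbidity by optical density at 650 nm; test concentration not given here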
[18] = E. coli acrAB mutant growth effects, primary screen, E. coli filamentation inducers, strain DRC39, OD650, 48 h (AID 1179);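 also: screen aims at cell division blockers that make cells filament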; conditions: E. coli DRC39 delta-acrAB growth, higher = more signal, called active from +8 up or from −8 down
[19] = RPMI8226 myeloma cell viability, profiling panel, resazurin fluorescence, basal, 24 h, PK04 Diversity Set (AID 1180); conditions: higher = more signal;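 also: RPMI8826 multiple myeloma cell line at 5000 cells per well; test concentration not given here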
[20] = molecular target: E3 ubiquitin-protein ligase XIAP (Homo sapiens) (UniProt P98170); assay: XIAP binders, primary screen, biophysical, small-molecule microarray, fluorescence 635 nm (AID 1181); conditions: small-molecule microarray binding, higher = more signal;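 also: score merges 667 nm emission and signal to noise over triplicate slides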
Sequence of E3 ubiquitin-protein ligase XIAP (Homo sapiens) (P98170 whole entry, looked up): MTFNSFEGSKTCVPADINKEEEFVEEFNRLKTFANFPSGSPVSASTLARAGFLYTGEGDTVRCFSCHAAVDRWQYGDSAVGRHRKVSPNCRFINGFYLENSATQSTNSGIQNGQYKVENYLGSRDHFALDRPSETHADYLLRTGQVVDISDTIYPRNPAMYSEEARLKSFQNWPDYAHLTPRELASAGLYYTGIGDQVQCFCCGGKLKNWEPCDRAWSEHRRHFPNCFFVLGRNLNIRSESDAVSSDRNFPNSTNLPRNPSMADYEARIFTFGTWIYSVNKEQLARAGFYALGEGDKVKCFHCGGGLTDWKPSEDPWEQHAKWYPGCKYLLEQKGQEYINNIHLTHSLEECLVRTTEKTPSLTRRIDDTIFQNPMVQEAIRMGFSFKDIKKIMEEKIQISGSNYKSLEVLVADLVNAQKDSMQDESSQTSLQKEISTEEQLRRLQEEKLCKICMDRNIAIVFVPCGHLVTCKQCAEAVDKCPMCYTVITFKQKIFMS

SMILES: CC(C)NC(=O)[C@@H]1c2ccccc2C(=O)N(Cc2ccccc2C(F)(F)F)[C@H]1c1ccc(CO)cc1
- z-score [1]: -0.385
- z-score [2]: -0.341
- z-score [3]: -0.052
- z-score [4]: -0.321
- z-score [5]: 0.749
- z-score [6]: 0.186
- z-score [7]: -1.81 (inactive)
- z-score [8]: 0.317
- z-score [9]: 0.0239
- z-score [10]: 2.53 (inactive)
- z-score [11]: 0.994
- z-score [12]: -0.249 (inactive)
- z-score [13]: 0.711 (inactive)
- composite z-score [14]: 0.0482 (inactive)
- z-score [15]: 0.441 (inactive)
- z-score [16]: -0.227 (inactive)
- z-score [17]: 0.296 (inactive)
- z-score [18]: 0.0644 (inactive)
- z-score [19]: 0.616
- composite z-score [20]: -0.135

SMILES: CC(C)NC(=O)[C@@]1(c2ccc([N+](=O)[O-])cc2)CC(=O)N(CC23CC4CC(CC(C4)C2)C3)[C@@H]1c1ccc(CO)cc1
- z-score [1]: -1.34
- z-score [2]: 0.999
- z-score [3]: -1.72
- z-score [4]: -2.06
- z-score [5]: -3.8
- z-score [6]: -1.38
- z-score [7]: -0.959 (inactive)
- z-score [8]: -0.6
- z-score [9]: -0.24
- z-score [10]: -2.03 (inactive)
- z-score [11]: -1.21
- z-score [12]: -0.692 (inactive)
- z-score [13]: -2.06 (inactive)
- composite z-score [14]: -0.257 (inactive)
- z-score [15]: 0.792 (inactive)
- z-score [16]: 0.311 (inactive)
- z-score [17]: -0.502 (inactive)
- z-score [18]: -0.655 (inactive)
- z-score [19]: -3.14
- composite z-score [20]: -0.0295

SMILES: Cc1ccc(S[C@]2(C(=O)NC3CC3)CC(=O)N(C(C)C)[C@@H]2c2ccc(CO)cc2I)cc1
- z-score [1]: 1.22
- z-score [2]: 1.07
- z-score [3]: -0.722
- z-score [4]: -2.31
- z-score [5]: -2.82
- z-score [6]: 2.11
- z-score [7]: -0.578 (inactive)
- z-score [8]: -0.114
- z-score [9]: -2.21
- z-score [10]: 0.954 (inactive)
- z-score [11]: 0.0662
- z-score [12]: -3.47 (inactive)
- z-score [13]: -2.29 (inactive)
- composite z-score [14]: -0.632 (inactive)
- z-score [15]: -0.227 (inactive)
- z-score [16]: -2.02 (inactive)
- z-score [17]: 0.741 (inactive)
- z-score [18]: 0.617 (inactive)
- z-score [19]: -2.37
- composite z-score [20]: -0.02

SMILES: O=C(NCC(O)CO)[C@@]1(CCS(=O)(=O)c2ccccc2)N=C(c2ccc(OCCCO)cc2)O[C@H]1c1ccccc1 (stereo not given in full)
- z-score [1]: 0.433
- z-score [2]: 0.719
- z-score [3]: -0.4
- z-score [4]: -1
- z-score [5]: -2.47
- z-score [6]: 0.956
- z-score [7]: -0.874 (inactive)
- z-score [8]: -0.694
- z-score [9]: -0.745
- z-score [10]: -0.0521 (inactive)
- z-score [11]: -0.748
- z-score [12]: -0.386 (inactive)
- z-score [13]: -0.133 (inactive)
- composite z-score [14]: -0.637 (inactive)
- z-score [15]: 0.618 (inactive)
- z-score [16]: -0.707 (inactive)
- z-score [17]: 0.107 (inactive)
- z-score [18]: -0.618 (inactive)
- z-score [19]: -0.195
- composite z-score [20]: 0.0341

Source: PubChem BioAssay
